# Assay results published in PubChem BioAssay AID624170 (National Center for Advancing Translational Sciences (NCATS), 2012).
# Among all 410,000 compounds or so, about 850 (0.21%) were called active. Where a call stands in place of a potency, no number is given. About 2% were inconclusive and are not listed. This is one part of a sample in which actives are shown more often than they occur. The call rests on the fitted dose curve; in most records, active means well fitted inhibition curve with a large enough effect; inconclusive means small, poorly fitted or top-dose-only effect, or another doubt; inactive means no such curve, though single readings can be large or run the other way.
# Target: Glutaminase kidney isoform, mitochondrial (Homo sapiens) (UniProt O94925)
# Sequence (O94925 whole entry, looked up, canonical isoform): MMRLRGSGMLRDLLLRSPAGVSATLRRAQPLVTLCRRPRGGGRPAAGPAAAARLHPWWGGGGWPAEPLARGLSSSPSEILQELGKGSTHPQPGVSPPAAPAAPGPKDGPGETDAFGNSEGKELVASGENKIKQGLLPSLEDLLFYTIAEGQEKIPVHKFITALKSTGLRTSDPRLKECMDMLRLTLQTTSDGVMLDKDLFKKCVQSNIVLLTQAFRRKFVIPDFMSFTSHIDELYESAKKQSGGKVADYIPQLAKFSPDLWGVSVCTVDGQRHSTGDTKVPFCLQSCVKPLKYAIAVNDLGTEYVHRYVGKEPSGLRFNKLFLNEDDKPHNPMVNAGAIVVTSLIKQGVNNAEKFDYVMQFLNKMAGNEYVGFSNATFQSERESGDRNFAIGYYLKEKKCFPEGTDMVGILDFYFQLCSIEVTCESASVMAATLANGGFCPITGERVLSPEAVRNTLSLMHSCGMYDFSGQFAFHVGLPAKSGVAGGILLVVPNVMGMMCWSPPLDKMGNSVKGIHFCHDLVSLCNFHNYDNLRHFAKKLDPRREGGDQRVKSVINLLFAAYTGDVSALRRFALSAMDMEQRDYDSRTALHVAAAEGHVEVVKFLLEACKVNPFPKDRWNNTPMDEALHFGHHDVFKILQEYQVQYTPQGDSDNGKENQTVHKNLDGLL
# Assay: qHTS for Inhibitors of Glutaminase (GLS)
# Conditions: GLS enzymatic activity, qHTS titration; series mostly up to 45.5 µM
# Outline: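 Coupled fluorescence readout: glutamate oxidase/HRP/Amplex Red detect glutamate formed by hKGA from L-glutamine (1 mM solution added). Buffer 45 mM KH2PO4 pH 8.2, 0.02% Tween-20; reads at t0 and 30 min RT.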
# Potency means the concentration at half of the fitted maximal effect.
row,SMILES,Potency
1,CCOc1cccc(CC(=O)N2CCc3c([nH]c4ccccc34)C2c2ccc(F)cc2)c1OCC (stereo not given),inactive
2,COc1ccc2c(C)c(CCC(=O)NCc3ccc(OC)c(OC)c3)c(=O)oc2c1,inactive
3,O=C(O)c1ccc2c(c1)N(Cc1ccc(F)cc1)C(=O)c1ccccc1S2=O (stereo not given),inactive
4,Cc1cc(C)c2nc(-c3ccco3)cc(C(=O)O)c2c1,11.2 µM (active)
5,O=S(=O)(/C=C/c1ccccc1)N1CCNCC1,inactive
6,Cc1ccc(CN2CCc3nc(N4CCN(C)CC4)ncc3C2)cc1,inactive
7,O=C(CC1Oc2ccccc2NC1=O)NCc1ccc(F)cc1 (stereo not given),inactive
8,CCC1CCCCN1C(=O)CSc1nc2c(c(=O)n(C)c(=O)n2C)n1C (stereo not given),inactive
9,CCNCCC(=O)N1c2ccccc2Sc2ccc(NC(=O)OCC)cc21,11.2 µM (active)
10,COC(=O)CCCCC1=CCC2C(=O)C=C(O)C2C1 (stereo not given),12.6 µM (active)
11,COc1ccnc(C[S@@](=O)[C@@H]2Nc3ccc(OC(F)F)cc3N2)c1OC,inactive
12,C[C@]12CC[C@@H]3c4ccc(O)cc4C[C@@H](CCCCCCCCCS(=O)CCCC(F)(F)C(F)(F)F)C3[C@@H]1CC[C@@H]2O (stereo not given in full),inactive
13,Cc1ccc(S(=O)(=O)N2CCc3cc(C(=O)Nc4ccc(Cl)cc4C)ccc32)cc1,inactive
14,O=C(Cn1nc(C(=O)O)c2ccccc2c1=O)Nc1ccc(F)cc1,inactive
15,Cc1cn([C@H]2CC(F)[C@@H](CO)O2)c(=O)[nH]c1=O (stereo not given in full),inactive
16,O=[N+]([O-])c1c(NCCO)cc(Sc2nc3ccccc3s2)c2nonc12,inactive
17,COc1cc(Cl)c(C)cc1Nc1nnc(-n2nc(C)cc2C)c2ccccc12,inactive
18,COc1ccc(Cl)cc1S(=O)(=O)Nc1cccc(C(=O)O)c1,inactive
19,CC(C)(O)c1ccccc1CC[C@H](SCC1(CC(=O)O)CC1)c1cccc(/C=C/c2ccc3ccc(Cl)cc3n2)c1,inactive
20,Cc1ccc(CN2CCC(CNC(=O)c3cnn(-c4ccccc4Cl)c3C3CCN(C(=O)OC(C)(C)C)CC3)CC2)cc1,inactive
21,CCc1ccc(NC(=O)CN2C(=O)CCSc3ccc(S(=O)(=O)N4CCCC4)cc32)cc1,inactive
22,C[N+](C)(CCOc1ccccc1)Cc1cccs1 (tested in a mixture with another compound),inactive
23,CCCCCCCCCc1ccc(OCCOCCOCCOCCOCCOCCOCCOCCOCCO)cc1,inactive
24,CCOC(=O)c1ccc(NC(=O)C2CCN(S(=O)(=O)c3ccc4c(c3)CCCC(=O)N4)CC2)cc1,inactive
25,CCCOc1ccc(/C(O)=C2/C(=O)C(=O)N(CCN(C)C)C2c2ccc(OC)c(OC)c2)cc1 (stereo not given),inactive

row,SMILES,Potency
1,Cc1ccc(S(=O)(=O)n2nc(C)c(S(=O)(=O)N3CCCCCC3)c2C)cc1,inactive
2,Cc1cc(C)c2sc(NC(=O)c3ccc(S(=O)(=O)N4CCCC4)cc3)nc2c1,inactive
3,Cc1ccc(Cl)cc1N1CCN(C(=O)CN2C(=O)COc3ccc(S(=O)(=O)N4CCOCC4)cc32)CC1,inactive
4,CCOc1ccc(-n2c(O)c(/C=N/Nc3nnc(C)c(=O)[nH]3)c3ccccc3c2=O)cc1,10 µM (active)
5,COc1cc(/C=C/C(=O)O)cc(S(=O)(=O)Nc2ccccc2SC)c1OC,inactive
6,CC(=O)CC(c1ccccc1)C1C(=O)Oc2ccccc2C1=O (stereo not given),inactive
7,COc1cc(OC)c(S(=O)(=O)Nc2ccccc2C(=O)O)cc1S(=O)(=O)Nc1ccccc1C(=O)O,5.62 µM (active)
8,CCOc1ccc(N(CC)C(=O)c2cc3c(=O)oc4ccccc4c3s2)cc1,inactive
9,COc1ccc(OC)c(-n2c(=S)[nH]c3cc(C(=O)N4CCCCC4)ccc3c2=O)c1,inactive
10,CCCN(CCC)S(=O)(=O)c1ccc(C(=O)Nc2sc3c(c2C(=O)OC)CCN(CC)C3)cc1,inactive
11,Cc1cccc(C)c1NC(=O)NC1=CCCN1C,inactive
12,CO/N=C(\C(=O)N[C@@H]1C(=O)N2C(C(=O)O)=C(Cn3nnc(C)n3)CS[C@H]12)c1csc(N)n1,inactive
13,O=C(Nc1cccc(C(F)(F)F)c1)c1cc(Br)cc(Br)c1O,inactive
14,CN(N)c1nc(N2CCCC2)nc(N2CCCC2)n1,14.1 µM (active)
15,NNc1nnc(Cc2ccncc2)c2ccccc12,inactive
16,CC1(C)NC(=O)N(CC(=O)Nc2ccc(-c3ccccc3)cc2)C1=O,inactive
17,Cc1ccnc(SC2CC(=O)N(c3ccccc3)C2=O)n1 (stereo not given),inactive
18,Oc1ccc(Cl)c2c1CCC2,inactive
19,O=C1C(c2[nH]c3ccccc3c2O)=Nc2ccccc21,inactive
20,Cc1c(Cl)cccc1NC(=O)C1CCCN(C(=O)c2cnn(-c3ccccc3)c2-n2cccc2)C1 (stereo not given),inactive
21,COc1cccc(-c2coc3cc4oc(=O)c(CC(=O)O)c(C)c4cc23)c1,inactive
22,C=C1c2c(Cl)ccc(O)c2C(O)=C2C(=O)[C@]3(O)C(O)=C(C(N)=O)C(=O)[C@@H](N(C)C)[C@@H]3[C@@H](O)C12 (stereo not given in full),10 µM (active)
23,C/C=C/C=N/NC(=O)c1ccncc1,inactive
24,C=C1C(=CC=C2CCC[C@]3(C)[C@@H]([C@H](C)C=C[C@H](C)C(C)C)CC[C@@H]23)C[C@@H](O)C[C@@H]1O,inactive
25,CCOC(=O)c1ccc(NC(=O)CCn2cnnn2)cc1,inactive

row,SMILES,Potency
1,CN1CC(O)c2cc(N=NC(N)=O)c(O)cc21 (stereo not given),inactive
2,Cc1cccc(C)c1N1CCN(S(=O)(=O)N2CCCCC2)CC1,inactive
3,CC1(C)OC[C@@H](COC(=O)CCc2ccc(OC[C@@H](O)CNCCNC(=O)N3CCOCC3)cc2)O1,inactive
4,Cc1ccccc1C(=O)N(Cc1ccc(N(C)C)cc1)CC1CCCO1 (stereo not given),inactive
5,CN1C(=O)C[C@H](c2ccccc2)C1=O,inactive
6,COc1ccc(C)cc1N(C)C(=O)c1c(C)oc2ncnc(N3CCOCC3)c12,inactive
7,COc1ccc(/C=N/NC(=O)Cn2cc(C(F)(F)F)ccc2=O)cc1,inactive
8,C=C(C)C(=O)Nc1cccc(C2=NOC3(C2)C[C@H](C(N)=O)N(C(=O)C(c2ccccc2)c2ccccc2)C3)c1 (stereo not given in full),14.1 µM (active)
9,CCOC(=O)c1c(C)oc2nc(C)nc(N3CCN(c4ccc(OC)cc4)CC3)c12,inactive
10,Cc1ccc(S(=O)(=O)NC(=O)NN2C[C@H]3CCC[C@@H]3C2)cc1,inactive
11,Cc1cccc(CCNC(=O)c2ccc3c(c2)nc2n3CCC(C)C2)c1 (stereo not given),inactive
12,CC(C)c1ccc(S(=O)(=O)Nc2ccc(O)c(Sc3nc4ccccc4s3)c2)cc1,inactive
13,CCN(CC)C(=O)CSc1nc2ccsc2c(=O)n1Cc1ccccc1Cl,inactive
14,CCOC(=O)CSc1nc2c(c(=O)n(Cc3ccccc3Cl)c(=O)n2C)n1C,7.94 µM (active)
15,O=C(Nc1ccccc1Cl)/C(Cl)=C(\Cl)S(=O)c1ccccc1 (stereo not given),1.78 µM (active)
16,CCCC(=O)O[C@]1(C(=O)COC(=O)CC)CC[C@@H]2[C@@H]3CCC4=CC(=O)CC[C@]4(C)[C@H]3[C@@H](O)C[C@@]21C,inactive
17,COc1ccc(N2CCN(c3cc(C)nc4nncn34)CC2)cc1,inactive
18,CC(C)(C)c1ccc(S(=O)(=O)N2CCN(C(=O)c3cc(-c4ccc(Br)cc4)n[nH]3)CC2)cc1,inactive
19,COc1ccc2c(c1)C(=O)Nc1cc(Cl)ccc1N2,12.6 µM (active)
20,COc1cc2c(cc1OC)[C@@H](Cc1cc(OC)c(OC)c(OC)c1)[N+](C)(CCCOC(=O)CC/C=C/CCC(=O)OCCC[N+]1(C)CCc3cc(OC)c(OC)cc3[C@H]1Cc1cc(OC)c(OC)c(OC)c1)CC2 (stereo not given in full),inactive
21,CCCCCCCCCCCCCCCCO,inactive
22,CCOc1ccc(NS(=O)(=O)c2ccc(N)cc2)nn1,inactive
23,COc1ccc(C2/C(=C(/O)c3ccccc3)C(=O)C(=O)N2c2ncccn2)cc1OC (stereo not given),8.91 µM (active)
24,Cn1c(SCC(=O)N/N=C/c2ccc(O)c(O)c2)nc2ccccc21,17.8 µM (active)
25,CC(=O)NC(=O)c1ccccc1O,inactive
